In PubChem BioAssay (EPA / NIEHS):
Active and inactive are the calls of the source. The calls were made as follows: active = hit-call score of the fitted dose curve at least 0.9, where 1 is the maximum; inactive = score below 0.9.

Key:
Conditions in all cases: mRNA level, 48 h; actives raise or lower the signal
[1] = read-out: growth arrest and DNA damage 45 (GADD45G), GADD45G (gene 10912); experiment: LTEA_HepaRG_GADD45G: Life Technologies and Expression Analysis (LTEA) Assay for growth arrest and DNA damage 45 (GADD45G) using HepaRG (AID 2283499)
Procedure, shortened: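 Human hepatic HepaRG line treated 48 h with chemicals (eight concentrations, half-log steps from 100 uM); transcript induction or repression of GADD45G scored by qRT-PCR versus DMSO vehicle.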

[2] = read-out: Glutamate-cysteine ligase regulatory (GCLM), GCLM (gene 2730); experiment: LTEA_HepaRG_GCLM: Life Technologies and Expression Analysis (LTEA) Assay for Glutamate-cysteine ligase regulatory (GCLM) using HepaRG (AID 2283500)
Procedure, shortened: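 Differentiated human HepaRG cells exposed 48 h in serum-free induction medium to 8-point half-log concentrations (top 100 uM, 0.5% DMSO), in duplicate. GCLM mRNA quantified by qRT-PCR, normalized to ACTB, GAPDH, POLR2A; bidirectional fitting versus DMSO.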

[3] = read-out: Glutathione S-transferase M3 (GSTM3), GSTM3 (gene 2947); experiment: LTEA_HepaRG_GSTM3: Life Technologies and Expression Analysis (LTEA) Assay for Glutathione S-transferase M3 (GSTM3) using HepaRG (AID 2283501)
Procedure, shortened: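 Changes in GSTM3 expression, an oxidative-stress marker, were scored by bidirectional curve fitting against 0.5% DMSO vehicle. Human HepaRG cultures received chemicals for 48 h in duplicate, highest concentration 100 uM with half-log dilutions.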

[4] = read-out: Heat shock 70 kDa protein 1 (HSPA1A), gene 3303; experiment: LTEA_HepaRG_HSPA1A: Life Technologies and Expression Analysis (LTEA) Assay for Heat shock 70 kDa protein 1 (HSPA1A) using HepaRG (AID 2283502)
Procedure, shortened: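 Differentiated human HepaRG cells in serum-free induction medium were exposed in duplicate for 48 h to eight concentrations (top 100 uM, half-log steps, 0.5% DMSO). HSPA1A mRNA was quantified by qRT-PCR, normalized to ACTB, GAPDH and POLR2A, and fitted bidirectionally against DMSO.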

[5] = read-out: Hypoxia-inducible factor 1-alpha (Homo sapiens) (UniProt Q16665); experiment: LTEA_HepaRG_HIF1A: Life Technologies and Expression Analysis (LTEA) Assay for Hypoxia-inducible factor 1 (HIF1A) Trancription factor using HepaRG (AID 2283503)
Procedure, shortened: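 HepaRG, 48 h exposure, 8-pt half-log series from 100 uM, 0.5% DMSO vehicle, duplicates. Readout: HIF1A transcript by qRT-PCR (Fluidigm array), housekeeping-normalised. Bidirectional curve fit vs DMSO baseline.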

[6] = read-out: 3-Hydroxy-3-Methylglutaryl-CoA Synthase 2 (HMGCS2), HMGCS2 (gene 3158); experiment: LTEA_HepaRG_HMGCS2: Life Technologies and Expression Analysis (LTEA) Assay for 3-Hydroxy-3-Methylglutaryl-CoA Synthase 2 (HMGCS2) using HepaRG (AID 2283504)
Procedure, shortened: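 Expression of HMGCS2 in human HepaRG liver cells is measured by qRT-PCR 48 h after dosing (highest 100 uM, half-log series, 0.5% DMSO). Values come from bidirectional concentration-response fitting with DMSO as baseline.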

HGF (gene 3082) = experiment: LTEA_HepaRG_HGF: Life Technologies and Expression Analysis (LTEA) Assay for Hepatocyte Growth Facto (HGF) using HepaRG (AID 2283505)
Procedure, shortened: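 Gain or loss of HGF mRNA in human HepaRG liver cells after 48 h chemical exposure; eight concentrations up to 100 uM with 0.5% DMSO vehicle, quantified by TaqMan qRT-PCR.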

[7] = read-out: Insulin Like Growth Factor 1 (IGF1), IGF1 (gene 3479); experiment: LTEA_HepaRG_IGF1: Life Technologies and Expression Analysis (LTEA) Assay for Insulin Like Growth Factor 1 (IGF1) using HepaRG (AID 2283506)
Procedure, shortened: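 Differentiated human HepaRG cells were dosed for 48 h in serum-free induction medium with 0.5% DMSO, eight half-log concentrations up to 100 uM, in duplicate. IGF1 mRNA was quantified by qRT-PCR normalized to ACTB, GAPDH, POLR2A; bidirectional fitting versus DMSO.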

[8] = read-out: Intercellular Adhesion Molecule 1 (ICAM1), ICAM1 (gene 3383); experiment: LTEA_HepaRG_ICAM1: Life Technologies and Expression Analysis (LTEA) Assay for Intercellular Adhesion Molecule 1 (ICAM1) using HepaRG (AID 2283507)
Procedure, shortened: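 Gain or loss of transcript in HepaRG hepatic cells is quantified by qRT-PCR after 48 h chemical exposure (up to 100 uM, half-log steps), with DMSO as baseline.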

[9] = read-out: Insulin-like growth factor-binding protein 1 (IGFBP1), IGFBP1 (gene 3484); experiment: LTEA_HepaRG_IGFBP1: Life Technologies and Expression Analysis (LTEA) Assay for Insulin-like growth factor-binding protein 1 (IGFBP1) using HepaRG (AID 2283508)
Procedure, shortened: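 mRNA induction or loss was quantified by qRT-PCR after 48 h chemical exposure of human HepaRG cells, with 0.5% DMSO as vehicle and baseline. Concentration-response over eight points up to 100 uM.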

[10] = read-out: Interleukin 6 (IL6), IL6 (gene 3569); experiment: LTEA_HepaRG_IL6: Life Technologies and Expression Analysis (LTEA) Assay for Interleukin 6 (IL6) using HepaRG (AID 2283509)
Procedure, shortened: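 Differentiated human HepaRG cells, plated 48 h then switched to serum-free induction medium, were exposed in duplicate for 48 h to eight half-log concentrations up to 100 uM in 0.5% DMSO. IL6 mRNA measured by qRT-PCR, normalized to ACTB/GAPDH/POLR2A.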

[11] = read-out: Interleukin 6 Receptor (IL6R), IL6R (gene 3570); experiment: LTEA_HepaRG_IL6R: Life Technologies and Expression Analysis (LTEA) Assay for Interleukin 6 Receptor (IL6R) using HepaRG (AID 2283510)
Procedure, shortened: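 Differentiated human HepaRG cells, plated 48 h then switched to serum-free induction medium, were dosed in duplicate for 48 h at eight half-log concentrations up to 100 uM in 0.5% DMSO. IL6R mRNA quantified by qRT-PCR, normalized to ACTB/GAPDH/POLR2A; bidirectional fit versus DMSO.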

[12] = read-out: Potassium channel subfamily K member 1 (KCNK1), KCNK1 (gene 3775); experiment: LTEA_HepaRG_KCNK1: Life Technologies and Expression Analysis (LTEA) Assay for Potassium channel subfamily K member 1 (KCNK1) using HepaRG (AID 2283511)
Procedure, shortened: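 Differentiated human HepaRG cells in serum-free induction medium were exposed in duplicate for 48 h to 8 half-log concentrations up to 100 uM in 0.5% DMSO. KCNK1 mRNA was measured by TaqMan qRT-PCR, normalized to ACTB, GAPDH and POLR2A, and fitted bidirectionally versus DMSO.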

[13] = read-out: Keratin 19 (KRT19), KRT19 (gene 3880); experiment: LTEA_HepaRG_KRT19: Life Technologies and Expression Analysis (LTEA) Assay for Keratin 19 (KRT19) using HepaRG (AID 2283512)
Procedure, shortened: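 Gene-expression endpoint in the human liver line HepaRG after 48 h exposure to up to 100 uM test chemical with 0.5% DMSO vehicle; KRT19 mRNA by qRT-PCR, analyzed bidirectionally versus DMSO.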

[14] = read-out: JUN Transcription Factor, JUN (gene 3725); experiment: LTEA_HepaRG_JUN: Life Technologies and Expression Analysis (LTEA) Assay for JUN Transcription Factor using HepaRG (AID 2283513)
Procedure, shortened: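 Differentiated HepaRG cells were exposed to chemicals for 48 h in serum-free induction medium, 8 concentrations from 100 uM in half-log steps, 0.5% DMSO vehicle, in duplicate. JUN mRNA was quantified by TaqMan qRT-PCR, normalized to ACTB, GAPDH, POLR2A.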

[15] = read-out: Lipase C (LIPC), LIPC (gene 3990); experiment: LTEA_HepaRG_LIPC: Life Technologies and Expression Analysis (LTEA) Assay for Lipase C (LIPC) using HepaRG (AID 2283514)
Procedure, shortened: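 Differentiated human HepaRG cells in serum-free induction medium were exposed in duplicate for 48 h to eight concentrations (top 100 uM, half-log steps, 0.5% DMSO). LIPC mRNA was quantified by TaqMan qRT-PCR, normalized to ACTB, GAPDH and POLR2A, with bidirectional fitting versus DMSO.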

[16] = read-out: Lipoprotein lipase (LPL), LPL (gene 4023); experiment: LTEA_HepaRG_LPL: Life Technologies and Expression Analysis (LTEA) Assay for Lipoprotein lipase (LPL) using HepaRG (AID 2283515)
Procedure, shortened: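 Differentiated human HepaRG cells in serum-free induction medium were exposed in duplicate for 48 h to eight half-log concentrations (top 100 uM) in 0.5% DMSO. LPL mRNA was quantified by TaqMan qRT-PCR, normalized to ACTB, GAPDH and POLR2A.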

[17] = read-out: MicroRNA 122 (MIR122), gene 406906; experiment: LTEA_HepaRG_MIR122: Life Technologies and Expression Analysis (LTEA) Assay for MicroRNA 122 (MIR122) using HepaRG (AID 2283516); also: the transcript read is the microRNA miR-122
Procedure, shortened: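 Differentiated human HepaRG cells were exposed 48 h in serum-free induction medium to eight half-log concentrations (top 100 uM, 0.5% DMSO). Transcript level was measured by TaqMan qRT-PCR, normalized to ACTB, GAPDH and POLR2A, and fitted bidirectionally versus DMSO.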

[18] = read-out: matrix metalloproteinase-10 (MMP10), MMP10 (gene 4319); experiment: LTEA_HepaRG_MMP10: Life Technologies and Expression Analysis (LTEA) Assay for matrix metalloproteinase-10 (MMP10) using HepaRG (AID 2283517)
Procedure, shortened: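 HepaRG, collagen I, ~100,000 cells/well; serum-free induction medium; 48 h exposure, duplicate, 8-pt half-log to 100 uM, 0.5% DMSO. Readout: TaqMan qRT-PCR, normalized to ACTB/GAPDH/POLR2A; bidirectional fit vs DMSO.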

MYC, MYC (gene 4609) = experiment: LTEA_HepaRG_MYC: Life Technologies and Expression Analysis (LTEA) Assay for MYC using HepaRG (AID 2283518)
Procedure, shortened: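 Cells are thawed, plated and cultured 48 h, then treated for 48 h with test chemicals (eight half-log concentrations from 100 uM, 0.5% DMSO vehicle). RNA is isolated and MYC expression quantified by qRT-PCR against three housekeeping genes.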

Measured: AC50

Chain of Hypoxia-inducible factor 1-alpha (Homo sapiens) (Q16665 whole entry, looked up): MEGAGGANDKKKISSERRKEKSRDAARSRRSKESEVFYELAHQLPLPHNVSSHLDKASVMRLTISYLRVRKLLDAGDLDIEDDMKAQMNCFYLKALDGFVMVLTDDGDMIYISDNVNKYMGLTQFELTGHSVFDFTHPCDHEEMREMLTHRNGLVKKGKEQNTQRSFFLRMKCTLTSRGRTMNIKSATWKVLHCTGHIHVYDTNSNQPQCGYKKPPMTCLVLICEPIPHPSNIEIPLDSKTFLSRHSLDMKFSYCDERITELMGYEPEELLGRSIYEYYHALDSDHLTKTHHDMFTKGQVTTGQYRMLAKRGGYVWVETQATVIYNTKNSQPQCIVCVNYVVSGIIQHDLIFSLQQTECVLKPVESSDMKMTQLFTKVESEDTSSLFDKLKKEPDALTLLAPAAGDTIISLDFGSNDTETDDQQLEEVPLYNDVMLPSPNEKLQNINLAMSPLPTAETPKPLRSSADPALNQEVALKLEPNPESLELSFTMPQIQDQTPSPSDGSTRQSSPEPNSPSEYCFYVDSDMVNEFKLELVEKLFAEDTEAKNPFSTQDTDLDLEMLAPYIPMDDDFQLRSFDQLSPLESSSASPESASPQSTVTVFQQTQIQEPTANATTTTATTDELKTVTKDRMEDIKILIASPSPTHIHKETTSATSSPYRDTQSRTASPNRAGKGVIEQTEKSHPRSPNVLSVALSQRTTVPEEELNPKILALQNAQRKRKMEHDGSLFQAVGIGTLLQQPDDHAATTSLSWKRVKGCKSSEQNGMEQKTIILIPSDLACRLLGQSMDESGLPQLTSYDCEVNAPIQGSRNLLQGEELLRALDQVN

CC(=O)OC/C=C(\C)CCC=C(C)C
inactive: all assays above

CCCCCCCCCCCC(=O)OC
inactive: all assays above

CCCCCC(=O)O
inactive: all assays above

NC(=O)Cn1c(=O)cc(CCN2CCN(c3nccc4sccc34)CC2)c2ccc(F)cc21
active: [1] 83.8 µM | [4] 21.9 µM | [5] 13.1 µM | [6] 50 µM | [8] 50 µM | [9] 76.6 µM | [15] 50 µM | [16] 50 µM
inactive: all other assays above

CCCCCCCCCCCCCO
inactive: all assays above

OC[C@@H](O)[C@@H](O)[C@H](O)[C@H](O)CO
inactive: all assays above
